Experimental data published in PubChem BioAssay (NCATS).
Active and inactive are the calls of the source. The call rests on the fitted dose curve; in most records, active means well fitted curve in the direction sought with a large enough effect (not every such curve was filed as active); inconclusive means small, poorly fitted or top-dose-only effect, or effect the other way, or another doubt; inactive means no such curve, though single readings can be large or run the other way.

target: Pyruvate kinase PKM (Homo sapiens) (UniProt P14618); test: qHTS Assay for Activators of Human Muscle Pyruvate Kinase (AID 954); settings: purified human muscle pyruvate kinase, luciferase-coupled luminescence, 1 h; series mostly up to 57.5 µM; activity change, negative = inhibition: at the top concentration;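 further: 0% = uninhibited enzyme and -100% = no enzyme or full thiadiazolimine inhibition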
Procedure, shortened: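 Screening used highly purified human pyruvate kinase M2 under submaximal activity, with PEP at its Km and ADP below Km. After an hour at room temperature, ATP was read by luciferase luminescence.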

Sequence of Pyruvate kinase PKM (Homo sapiens) (P14618 whole entry, looked up): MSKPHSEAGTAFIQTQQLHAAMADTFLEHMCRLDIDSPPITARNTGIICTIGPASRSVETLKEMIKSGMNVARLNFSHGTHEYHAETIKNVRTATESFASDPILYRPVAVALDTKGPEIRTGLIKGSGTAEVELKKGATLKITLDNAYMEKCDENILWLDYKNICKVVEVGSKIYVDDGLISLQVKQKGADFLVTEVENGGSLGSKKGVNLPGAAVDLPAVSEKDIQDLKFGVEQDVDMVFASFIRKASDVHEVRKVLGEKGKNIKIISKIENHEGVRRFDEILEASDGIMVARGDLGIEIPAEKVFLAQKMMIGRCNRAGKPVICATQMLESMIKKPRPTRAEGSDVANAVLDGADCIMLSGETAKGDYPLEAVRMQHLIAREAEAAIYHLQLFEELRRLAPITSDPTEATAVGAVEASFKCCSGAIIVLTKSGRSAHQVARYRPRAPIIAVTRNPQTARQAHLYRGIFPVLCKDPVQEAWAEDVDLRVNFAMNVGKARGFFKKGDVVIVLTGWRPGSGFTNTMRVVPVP

Compound | activity change, negative = inhibition
CCCCNc1c(C(=O)OCC)c(C)nc2c1cnn2CC | 4.48% (inactive)
CC1=C(C)C(=O)C(CCCCC#CCCCC#CCO)=C(C)C1=O | -13.6% (inactive)
CN1CCN(CC(=O)N2c3ccccc3C(=O)Nc3cccnc32)CC1 | -9.76% (inactive)
C[N+](C)(C)CCOC(=O)CCC(=O)OCC[N+](C)(C)C | -5.83% (inactive)
CC(C)[N+](C)(CCOC(=O)C1c2ccccc2Oc2ccccc21)C(C)C | -21.9% (inactive)
CN(C)CCN(Cc1cccs1)c1ccccn1 | -29.4% (inactive)
CCCOc1ccccc1-c1nc2n[nH]nc2c(=O)[nH]1 | -22.9% (inactive)
CSc1ccc(C(=O)c2[nH]c(=O)[nH]c2C)cc1 | -4.38% (inactive)
O=C(O)CCCCCCCC(=O)O | -5.91% (inactive)
CCC(=O)c1ccc2c(c1)N(CCCN(C)C)c1ccccc1S2 | -11.2% (inactive)
CN(C)CC/C=C1\c2ccccc2COc2ccccc21 | -12% (inactive)
Cc1ccc(Cl)c(Nc2ccccc2C(=O)O)c1Cl | -6.12% (inactive)
CCN(CC)CCOCCOC(=O)C1(c2ccccc2)CCCC1 | -2.75% (inactive)
Nc1ncn([C@@H]2O[C@H](CO)[C@@H](O)[C@H]2O)c(=O)n1 | -13.7% (inactive)
CCn1nc(C(=O)O)c(=O)c2cc3c(cc21)OCO3 | -21.9% (inactive)
C[C@]12C=CC(=O)C=C1CC[C@H]1[C@@H]3C[C@@H](O)[C@](O)(C(=O)CO)[C@@]3(C)C[C@H](O)[C@@]12F | -6.11% (inactive)
CN/C(=C\[N+](=O)[O-])NCCSCc1ccc(CN(C)C)o1 | -14.4% (inactive)
CN(C)C(=O)Oc1cccc([N+](C)(C)C)c1 | -9.31% (inactive)
CCOC(=O)c1cnc2c(cnn2CC)c1NN=C(C)C | 25.2% (inactive)
Cc1scc2c1N(C(=O)CN1CCN(C)CC1)c1ccccc1NC2=O | -10.2% (inactive)
C[C@H](CS)C(=O)N1CCC[C@H]1C(=O)O | -22.1% (inactive)
O=C1CC2(CCCC2)CC(=O)N1CCCCN1CCN(c2ncccn2)CC1 | -18.4% (inactive)
CCN1CCc2nc(N)oc2CC1 | -4.89% (inactive)
Brc1c(NC2=NCCN2)ccc2nccnc12 | -22.7% (inactive)
CCCN(CCC)CCc1cccc2c1CC(=O)N2 | -18.1% (inactive)
